Assay results: PubChem BioAssay (Tox21)
Inconclusive results are not listed. Active and inactive are the calls of the source. Unless noted, calls come from the whole dose curve; as a rule, active = well fitted curve in the direction sought with a large enough effect in the repeat runs; inconclusive = weak or mixed curves; inactive = no such curve, though single readings can be large; an effect the other way counts as inactive or inconclusive.

Columns and labels:
[1] = qHTS assay to identify aromatase inhibitors - cell viability counter screen (AID 743084);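 note: cells stimulated with testosterone during compound exposure; nearly all actives have a fitted effect of over 55% in size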
[2] = molecular target: Aryl hydrocarbon receptor (Homo sapiens) (UniProt P35869); assay: qHTS assay to identify small molecule that activate the aryl hydrocarbon receptor (AhR) signaling pathway (AID 743085);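 note: HG2L7.5c1 human HepG2 liver cells with stably integrated DRE-driven firefly reporter; series mostly up to about 70 µM; nearly all actives have a fitted effect of over 15% in size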
Aryl hydrocarbon receptor (Homo sapiens), sequence (P35869 whole entry, looked up): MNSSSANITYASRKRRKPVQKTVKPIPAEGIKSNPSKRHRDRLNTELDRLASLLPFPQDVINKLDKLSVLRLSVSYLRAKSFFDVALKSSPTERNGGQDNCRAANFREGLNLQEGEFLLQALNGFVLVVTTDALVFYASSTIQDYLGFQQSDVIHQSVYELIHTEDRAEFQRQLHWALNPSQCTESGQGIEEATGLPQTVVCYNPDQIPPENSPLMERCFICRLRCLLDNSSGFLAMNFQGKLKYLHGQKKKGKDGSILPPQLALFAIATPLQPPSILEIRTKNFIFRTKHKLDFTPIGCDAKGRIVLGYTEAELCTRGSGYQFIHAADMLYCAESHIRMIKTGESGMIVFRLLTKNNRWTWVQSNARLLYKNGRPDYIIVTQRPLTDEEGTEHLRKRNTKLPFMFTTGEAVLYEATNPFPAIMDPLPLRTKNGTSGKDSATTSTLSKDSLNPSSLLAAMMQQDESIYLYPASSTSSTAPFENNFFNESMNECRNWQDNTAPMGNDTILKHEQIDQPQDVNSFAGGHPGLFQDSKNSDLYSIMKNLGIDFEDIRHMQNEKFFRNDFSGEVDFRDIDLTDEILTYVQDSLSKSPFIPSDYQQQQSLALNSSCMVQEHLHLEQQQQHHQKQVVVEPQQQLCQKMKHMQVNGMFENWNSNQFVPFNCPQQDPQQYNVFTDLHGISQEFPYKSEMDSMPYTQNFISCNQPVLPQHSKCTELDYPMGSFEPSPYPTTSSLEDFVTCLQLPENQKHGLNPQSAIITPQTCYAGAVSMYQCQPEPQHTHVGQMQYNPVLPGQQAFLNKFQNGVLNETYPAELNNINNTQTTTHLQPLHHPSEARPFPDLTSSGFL
Summary of the method: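 Measured in HG2L7.5c1 cells: CellTiter-Fluor signal (30 min incubation, 37C) for viability, then luciferase luminescence (30 min, room temperature). Compound contact time was 24 h at 37C, following a 5 h pre-incubation.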

[3] = qHTS assay to identify small molecule that activate the aryl hydrocarbon receptor (AhR) signaling pathway - cell viability counter screen (AID 743086);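 note: HepG2 liver cells carrying the AhR DRE luciferase reporter; series mostly up to about 70 µM; nearly all actives have a fitted effect of over 45% in size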
Summary of the method: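 HepG2-AhR-luc (HG2L7.5c1) cells, 4000/well, treated 24 h at 37 C with compound; viability measured as CellTiter-Fluor fluorescence after 30 min in the same wells as the luciferase read.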

[4] = molecular target: Peroxisome proliferator-activated receptor gamma (Homo sapiens) (UniProt P37231); assay: qHTS assay to identify small molecule agonists of the peroxisome proliferator-activated receptor gamma (PPARg) signaling pathway (AID 743094; active = well fitted activation curve with a large enough effect in the signal ratio in the repeat runs, not every such curve was filed as active; the % refers to the signal ratio)
Peroxisome proliferator-activated receptor gamma (Homo sapiens), sequence (P37231 whole entry, looked up): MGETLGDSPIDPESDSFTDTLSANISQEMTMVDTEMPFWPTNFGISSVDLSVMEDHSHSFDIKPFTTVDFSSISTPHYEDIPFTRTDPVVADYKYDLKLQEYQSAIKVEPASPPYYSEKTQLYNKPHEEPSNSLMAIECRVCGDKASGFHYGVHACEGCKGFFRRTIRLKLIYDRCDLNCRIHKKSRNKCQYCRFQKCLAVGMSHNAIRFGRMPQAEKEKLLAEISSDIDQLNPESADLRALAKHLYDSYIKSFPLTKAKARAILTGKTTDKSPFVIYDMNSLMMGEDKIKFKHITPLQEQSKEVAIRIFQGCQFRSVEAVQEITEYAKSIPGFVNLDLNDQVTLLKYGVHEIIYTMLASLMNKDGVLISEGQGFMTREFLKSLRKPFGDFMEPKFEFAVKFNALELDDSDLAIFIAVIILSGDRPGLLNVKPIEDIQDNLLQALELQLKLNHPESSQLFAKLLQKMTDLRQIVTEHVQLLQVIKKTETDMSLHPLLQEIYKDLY
Summary of the method: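 Agonist activity was taken from a beta-lactamase reporter (FRET substrate, 1 h at room temperature) in HEK293H cells carrying a PPARg UAS-bla construct. Compounds in DMSO were incubated 17 h at 37C after a 5 h cell pre-incubation.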

[5] = qHTS assay to identify small molecule antagonists of the peroxisome proliferator-activated receptor gamma (PPARg) signaling pathway - cell viability counter screen (AID 743194); note: nearly all actives have a fitted effect of over 55% in size
Summary of the method: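 Cytotoxicity counter screen in PPARg-bla HEK293H cells, same wells as reporter assay. Compounds plus 50 nM rosiglitazone (final) for 17 h at 37 C, then viability read by CellTiter-Glo luminescence.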

[6] = qHTS assay for small molecule agonists of the antioxidant response element (ARE) signaling pathway (AID 743202; active = well fitted activation curve with a large enough effect in the signal ratio in the repeat runs, not every such curve was filed as active; the % refers to the signal ratio)
Summary of the method: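 HepG2 ARE-bla reporter line, 2,000 cells/well; 5 h preincubation 37 C/5% CO2; compound (DMSO) 16 h 37 C; B/G FRET substrate 2 h RT; fluorescence intensity.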

[7] = qHTS assay for small molecule agonists of the antioxidant response element (ARE) signaling pathway - cell viability counter screen (AID 743203; calls by dose curve; note: nearly all actives have a fitted effect of over 55% in size)
Summary of the method: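 Viability counter screen: CellTiter-Glo luminescence, read after 30 min at room temperature, in ARE-bla HepG2 wells. Compound exposure lasted 16 h at 37C/5% CO2, following a 5 h pre-incubation of the cells after plating.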

[8] = qHTS assay for small molecule activators of the heat shock response signaling pathway - cell viability counter screen (AID 743209); note: nearly all actives have a fitted effect of over 50% in size
Summary of the method: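 Cytotoxicity counter screen run in the same wells as the heat-shock bla reporter assay: HeLa HSE-bla cells, 5 h compound exposure at 37 C, viability read by CellTiter-Glo luminescence.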

[9] = qHTS assay to identify small molecule agonists of the peroxisome proliferator-activated receptor delta (PPARd) signaling pathway - cell viability counter screen (AID 743211); note: nearly all actives have a fitted effect of over 55% in size
Summary of the method: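 Following 5 h plating at 37 C and 5% CO2, PPARd UAS-bla HEK293H cells took up test compounds for 17 h. Viability was quantified by luminescence 30 min after CellTiter-Glo addition at room temperature.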

[10] = molecular target: Peroxisome proliferator-activated receptor delta (Homo sapiens) (UniProt Q03181); assay: qHTS assay to identify small molecule agonists of the peroxisome proliferator-activated receptor delta (PPARd) signaling pathway (AID 743212; calls by dose curve)
Peroxisome proliferator-activated receptor delta (Homo sapiens), sequence (Q03181 whole entry, looked up): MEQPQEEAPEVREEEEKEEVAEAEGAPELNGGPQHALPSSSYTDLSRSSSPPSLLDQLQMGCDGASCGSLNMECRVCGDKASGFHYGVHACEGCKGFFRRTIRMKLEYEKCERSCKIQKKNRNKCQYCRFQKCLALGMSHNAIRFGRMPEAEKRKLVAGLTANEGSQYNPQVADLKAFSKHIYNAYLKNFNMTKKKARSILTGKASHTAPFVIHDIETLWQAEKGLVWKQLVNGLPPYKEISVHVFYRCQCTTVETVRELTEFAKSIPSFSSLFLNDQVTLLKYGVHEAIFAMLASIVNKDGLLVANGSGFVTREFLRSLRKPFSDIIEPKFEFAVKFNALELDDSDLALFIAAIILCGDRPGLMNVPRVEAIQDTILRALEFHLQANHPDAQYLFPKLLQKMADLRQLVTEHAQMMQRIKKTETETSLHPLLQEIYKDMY
Summary of the method: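 Read-out: beta-lactamase FRET fluorescence after 2 h room-temperature incubation with LiveBLAzer B/G substrate. Cells were HEK293H carrying a UAS-bla reporter for PPARd, treated at 37 C with DMSO-dissolved compounds.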

[11] = qHTS assay to identify small molecule antagonists of the peroxisome proliferator-activated receptor delta (PPARd) signaling pathway - cell viability counter screen (AID 743213); note: nearly all actives have a fitted effect of over 50% in size
Summary of the method: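 CellTiter-Glo was added to PPARd-bla HEK293H wells following 17 h compound treatment in the presence of 300 nM L165041. Luminescence was recorded after 30 min at room temperature.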

[12] = molecular target: Bile acid receptor (Homo sapiens) (UniProt Q96RI1); assay: qHTS assay to identify small molecule antagonists of the farnesoid-X-receptor (FXR) signaling pathway (AID 743217; active = well fitted inhibition curve with a large enough effect in the signal ratio in the repeat runs, not every such curve was filed as active; the % refers to the signal ratio)
Bile acid receptor (Homo sapiens), sequence (Q96RI1 whole entry, looked up): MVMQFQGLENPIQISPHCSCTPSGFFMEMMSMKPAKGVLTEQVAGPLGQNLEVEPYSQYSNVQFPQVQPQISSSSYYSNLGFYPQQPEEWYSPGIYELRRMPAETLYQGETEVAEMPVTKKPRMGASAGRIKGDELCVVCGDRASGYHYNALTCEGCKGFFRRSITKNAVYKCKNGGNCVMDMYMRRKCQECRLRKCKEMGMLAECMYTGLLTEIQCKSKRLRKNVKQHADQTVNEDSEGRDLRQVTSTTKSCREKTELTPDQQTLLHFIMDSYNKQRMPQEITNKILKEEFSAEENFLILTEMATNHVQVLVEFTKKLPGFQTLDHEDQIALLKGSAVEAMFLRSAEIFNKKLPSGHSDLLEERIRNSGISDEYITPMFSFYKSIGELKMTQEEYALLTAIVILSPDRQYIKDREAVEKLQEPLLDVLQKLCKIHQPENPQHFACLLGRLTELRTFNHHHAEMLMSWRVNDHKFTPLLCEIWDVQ
Summary of the method: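 Antagonist mode: chenodeoxycholic acid at 50 uM final stimulates a UAS-driven beta-lactamase reporter in HEK 293T FXR-bla cells during 16 h, 37C compound exposure. Read-out is FRET substrate fluorescence after 2 h at room temperature.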

[13] = qHTS assay to identify small molecule agonists of the farnesoid-X-receptor (FXR) signaling pathway - cell viability counter screen (AID 743218); note: nearly all actives have a fitted effect of over 45% in size
Summary of the method: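 Viability counter screen in the same wells: CellTiter-Glo luminescence, 30 min room-temperature incubation, measured after the beta-lactamase read. Cells were GeneBLAzer FXR-UAS-bla HEK 293T, compound-treated 16 h at 37C.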

[14] = molecular target: Bile acid receptor (Homo sapiens) (UniProt Q96RI1); assay: qHTS assay to identify small molecule agonists of the farnesoid-X-receptor (FXR) signaling pathway (AID 743220; active = well fitted activation curve with a large enough effect in the signal ratio in the repeat runs, not every such curve was filed as active; the % refers to the signal ratio)
Summary of the method: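 FXR-UAS-bla HEK 293T cells carrying a UAS-driven beta-lactamase reporter were plated for 5 h at 37C/5% CO2, then exposed to DMSO-dissolved Tox21 10K compounds for 16 h at 37C. A LiveBLAzer B/G FRET substrate was loaded for 2 h at room temperature before fluorescence reading.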

[15] = qHTS assay to identify small molecule antagonists of the farnesoid-X-receptor (FXR) signaling pathway - cell viability counter screen (AID 743221; active = well fitted cell-killing curve with a large enough effect in the repeat runs, not every such curve was filed as active; note: nearly all actives have a fitted effect of over 50% in size)
Summary of the method: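 Compound effects on cell number were measured as CellTiter-Glo luminescence in HEK 293T cells expressing FXR-UAS-bla, after 16 h at 37 C with 50 uM CDCA (final).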

[16] = molecular target: Vitamin D3 receptor (Homo sapiens) (UniProt P11473); assay: qHTS assay to identify small molecule agonists of the vitamin D receptor (VDR) signaling pathway (AID 743222; calls by dose curve)
Vitamin D3 receptor (Homo sapiens), sequence (P11473 whole entry, looked up): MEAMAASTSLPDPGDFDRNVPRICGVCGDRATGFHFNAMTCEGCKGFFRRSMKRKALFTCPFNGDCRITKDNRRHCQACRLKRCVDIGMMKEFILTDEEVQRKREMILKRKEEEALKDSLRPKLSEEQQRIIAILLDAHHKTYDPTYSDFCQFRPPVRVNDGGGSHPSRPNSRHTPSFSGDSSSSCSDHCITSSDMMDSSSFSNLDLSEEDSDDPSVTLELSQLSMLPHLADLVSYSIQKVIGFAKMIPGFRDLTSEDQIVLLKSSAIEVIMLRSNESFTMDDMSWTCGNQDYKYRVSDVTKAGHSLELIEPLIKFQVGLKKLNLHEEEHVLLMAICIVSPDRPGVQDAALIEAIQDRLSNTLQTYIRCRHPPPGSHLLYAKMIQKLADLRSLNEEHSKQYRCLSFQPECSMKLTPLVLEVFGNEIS
Summary of the method: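 Agonist mode, beta-lactamase reporter: fluorescence from LiveBLAzer B/G FRET substrate (2 h, room temperature) read after 16 h compound treatment at 37 C of VDR-bla cells, which were pre-incubated 4 h after seeding.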

[17] = molecular target: Vitamin D3 receptor (Homo sapiens) (UniProt P11473); assay: qHTS assay to identify small molecule antagonists of the vitamin D receptor (VDR) signaling pathway (AID 743223; active = well fitted inhibition curve with a large enough effect in the signal ratio in the repeat runs, not every such curve was filed as active; the % refers to the signal ratio)
Summary of the method: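 Beta-lactamase activity in VDR-bla cells is measured by FRET substrate fluorescence (2 h, room temperature) after cells spend 16 h at 37C with test compound and 3 nM final 1alpha,25-dihydroxyvitamin D3.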

[18] = qHTS assay for small molecule activators of the heat shock response signaling pathway (AID 743210; active = well fitted activation curve with a large enough effect in the signal ratio in the repeat runs, with a control signal flat, not every such curve was filed as active; the % refers to the signal ratio;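 note: HeLa cells with beta-lactamase reporter driven by heat shock elements; series mostly up to about 63 µM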)
Summary of the method: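 Beta-lactamase reporter read-out: FRET substrate fluorescence after 2.5 h at RT, following 5 h compound treatment at 37 C of HeLa cells carrying HSE-driven bla reporter; quantitative HTS format.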

[19] = molecular target: Peroxisome proliferator-activated receptor delta (Homo sapiens) (UniProt Q03181); assay: qHTS assay to identify small molecule antagonists of the peroxisome proliferator-activated receptor delta (PPARd) signaling pathway (AID 743215; active = well fitted inhibition curve with a large enough effect in the signal ratio in the repeat runs, not every such curve was filed as active; the % refers to the signal ratio;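 note: cells stimulated with agonist L165041 at 300 nM final during compound exposure; series mostly up to about 62 µM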)
Summary of the method: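 Agonist L165041 (300 nM final) added with compound to PPARd-bla HEK293H UAS-bla reporter cells; 17 h incubation at 37 C. Read-out: LiveBLAzer FRET substrate, 2 h at room temperature, fluorescence intensity.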

[20] = molecular target: Peroxisome proliferator-activated receptor gamma (Homo sapiens) (UniProt P37231); assay: qHTS assay to identify small molecule antagonists of the peroxisome proliferator-activated receptor gamma (PPARg) signaling pathway (AID 743191; calls by dose curve; note: series mostly up to about 63 µM; nearly all actives have a fitted effect of over 30% in size)
Summary of the method: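 GeneBLAzer PPARg UAS-bla HEK293H cells, 5 h post-plating, exposed to compounds 17 h at 37C. LiveBLAzer B/G FRET substrate added for 1 h at room temperature; beta-lactamase reporter read by fluorescence intensity.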

Measured: Potency

FB(F)F
not listed: [18] | [19] | [20]
inactive: all other assays above

Nc1ccn([C@@H]2O[C@H](CO)[C@@H](O)C2O)c(=O)n1 (stereo partly drawn)
not listed: [6] | [12] | [17] | [20]
inactive: all other assays above

CCCC[N+](C)(CCCC)CCCC
not listed: [8] | [12] | [13] | [14] | [18] | [20]
inactive: all other assays above

Cc1nc2ccc(CN(C)c3ccc(C(=O)N[C@@H](CCC(=O)O)C(=O)O)s3)cc2c(=O)[nH]1
not listed: [12] | [20]
inactive: all other assays above

CO[C@@]1(NC(=O)CSC[C@@H](N)C(=O)O)C(=O)N2C(C(=O)O)=C(CSc3nnnn3C)CS[C@@H]21
not listed: [5] | [6] | [10] | [11] | [12] | [16] | [19]
inactive: all other assays above

CC(=O)c1ccccc1[N+](=O)[O-]
not listed: [9] | [10] | [12] | [14] | [20]
inactive: all other assays above

CC1=CC(=O)[C@H]2C[C@@H]1C2(C)C
not listed: [5] | [9] | [18]
inactive: all other assays above

CC(C#N)(CCC(=O)O)N=NC(C)(C#N)CCC(=O)O (stereo not drawn)
not listed: [10] | [12] | [19] | [20]
inactive: all other assays above

CCCC(C)C(=O)OCC (stereo not drawn)
not listed: [8] | [10] | [11] | [12] | [14] | [18] | [19] | [20]
inactive: all other assays above
